Results reported in PubChem BioAssay (Tox21).
Where “and” joins values, the source holds several entries; their conditions need not be identical. Equal values may be shown once. Results filed as inconclusive are left out. Where a call stands in place of a potency, no number is given. Where a structure was tested more than once in an assay, its records may differ in their call. Calls of active or inactive are those of the source. Unless noted, calls come from the whole dose curve; as a rule, active = well fitted curve in the direction sought with a large enough effect in the repeat runs; inconclusive = weak or mixed curves; inactive = no such curve, though single readings can be large; an effect the other way counts as inactive or inconclusive.

Legend:
[1] = qHTS assay to identify small molecule agonists of the vitamin D receptor (VDR) signaling pathway - cell viability counter screen (AID 743224); note: nearly all actives have a fitted effect of over 50% in size; note: potency is the fitted concentration of half-maximal effect
In short: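 VDR-bla cells, 4 h after plating, exposed to compounds for 16 h at 37C; viability then read in the same wells as CellTiter-Glo luminescence after 30 min at room temperature, following the bla FRET read.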

[2] = qHTS assay to identify small molecule antagonists of the vitamin D receptor (VDR) signaling pathway - cell viability counter screen (AID 743225); note: nearly all actives have a fitted effect of over 50% in size; note: potency is the fitted concentration of half-maximal effect
In short: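 Cells (VDR-UAS-bla HEK 293T) are plated, rested 4 h at 37C, dosed with compound and 3 nM final 1-alpha,25-dihydroxy vitamin D3, and incubated 16 h. Viability is taken from CellTiter-Glo luminescence in the reporter wells.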

[3] = qHTS assay to identify small molecule agonists of the NFkB signaling pathway - cell viability counter screen (AID 1159515; calls by dose curve; note: nearly all actives have a fitted effect of over 55% in size; note: potency is the fitted concentration of half-maximal effect)
In short: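 NFkB-bla ME-180 cells, 2,000/well, plated overnight at 37 C; compound added for 5 hr at 37 C. Viability read in the same wells as the bla reporter, by CellTiter-Glo luminescence after 30 min at room temperature.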

[4] = qHTS assay to identify small molecule agonists of the endoplasmic reticulum stress response signaling pathway - cell viability counter screen (AID 1159517; calls by dose curve; note: nearly all actives have a fitted effect of over 50% in size; note: potency is the fitted concentration of half-maximal effect)
In short: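 Cells, HeLa ESRE-bla; density, 1,500/well; dosing, 5 hr at 37 C, 5% CO2; readout, CellTiter-Glo luminescence after 30 min RT.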

[5] = qHTS assay to identify small molecule antagonists of the retinoid-related orphan receptor gamma (ROR-gamma) signaling pathway - cell viability counter screen (AID 1159520); note: nearly all actives have a fitted effect of over 50% in size; note: potency is the fitted concentration of half-maximal effect
In short: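 Cytotoxicity was read from cellular ATP (CellTiter-Glo luminescence) after 16 hr at 37 C with 1 uM doxycycline induction. The inducer was added 2 hr after compound transfer to Tet-on ROR gamma CHO cells.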

[6] = target: Nuclear receptor ROR-gamma (Homo sapiens) (UniProt P51449); experiment: qHTS assay to identify small molecule antagonists of the retinoid-related orphan receptor gamma (ROR-gamma) signaling pathway (AID 1159521; note: nearly all actives have a fitted effect of over 50% in size; note: potency is the fitted concentration of half-maximal effect)
In short: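 RORγ antagonism is scored from reduced reporter luminescence in Tet-on CHO cells. Induction used 1 uM final doxycycline hyclate for 16 h at 37 C, following a 2 h compound exposure.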

[7] = qHTS assay to identify small molecule agonists of the AP-1 signaling pathway - cell viability counter screen (AID 1159525; calls by dose curve; note: nearly all actives have a fitted effect of over 55% in size; note: potency is the fitted concentration of half-maximal effect)
In short: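 Luminescent ATP readout (Cell Titer Glo, 30 min RT), normalised to DMSO and tetra n-octyl ammonium bromide controls. Cells were ME-180 AP-1-bla in 0.5% dialyzed FBS Opti-MEM, with a 5 h, 37 °C compound exposure.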

[8] = qHTS assay to identify small molecule agonists of the RXR signaling pathway - cell viability counter screen (AID 1159529); note: nearly all actives have a fitted effect of over 50% in size; note: potency is the fitted concentration of half-maximal effect
In short: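 Cell viability is measured by CellTiter-Glo luminescence, 30 min at room temperature, in wells already read for beta-lactamase. Engineered HEK 293T cells (RXR-alpha-UAS-bla) are dosed 16 hr at 37 C. Tetraoctyl ammonium bromide serves as positive control.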

[9] = qHTS assay to identify small molecule antagonists of the retinoid acid receptor (RAR) signaling pathway - cell viability counter screen (AID 1159551); note: nearly all actives have a fitted effect of over 35% in size; note: potency is the fitted concentration of half-maximal effect
In short: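 C3RL4 RARE-luciferase cells, 1,000/well, incubated overnight, then dosed with compound plus 1 uM retinol (final). After 6 hr at 37 C, viability read by CellTiter-Glo ATP luminescence following 30 min at room temperature.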

[10] = qHTS assay to identify small molecule antagonists of the retinoic acid receptor (RAR) signaling pathway (AID 1159552; note: nearly all actives have a fitted effect of over 50% in size; note: potency is the fitted concentration of half-maximal effect)
In short: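 Quantitative HTS in C3RL4 RARE-luciferase reporter cells. Compounds were added with 1 uM (final) retinol; luminescence was read after 6 hr.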

[11] = qHTS assay to identify small molecule agonists of the retinoic acid receptor (RAR) signaling pathway (AID 1159553); note: potency is the fitted concentration of half-maximal effect
In short: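 C3RL4 RARE-luciferase cells were seeded at 1,000/well and grown overnight at 37 C, then exposed to compounds for 6 hr at 37 C, 5% CO2. Luciferase reagent was added and luminescence was read after 30 min at room temperature.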

[12] = qHTS assay to identify small molecule agonists of the AP-1 signaling pathway (AID 1159526; calls by dose curve; note: potency is the fitted concentration of half-maximal effect)
[13] = target: Retinoic acid receptor RXR-alpha (Homo sapiens) (UniProt P19793); experiment: qHTS assay to identify small molecule agonists of the RXR signaling pathway (AID 1159527; calls by dose curve; note: nearly all actives have a fitted effect of over 35% in size)
In short: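 qHTS of the Tox21 10K library in GeneBLAzer RXR-alpha HEK 293T cells carrying a beta-lactamase reporter […]; 16 hr treatment, 9-cis retinoic acid as agonist control, FRET read-out.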

[14] = qHTS assay to identify small molecule antagonists of the estrogen related receptor (ERR) signaling pathway - cell viability counter screen (AID 1224818); note: series mostly up to about 46 µM
In short: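 ERR cells, 2,000 per well, compound added after 6 h and incubated 17.5 h at 37 C. Viability read by CellTiter-Fluor fluorescence after a further 30 min at 37 C.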

[15] = qHTS assay to identify small molecule antagonists of the estrogen related receptor (ERR) signaling pathway (AID 1224819)
In short: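 ERR reporter cell line (NTP) plated at 2,000 cells/well, settled 6 h at 37C/5% CO2, then exposed to LOPAC compounds for 18 h at 37C. One-Glo luciferase luminescence read after 30 min at room temperature.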

[16] = test system: estrogen-related receptor alpha (ERRalpha) with PGC-1alpha coactivator, human; experiment: qHTS assay to identify small molecule antagonists of the estrogen related receptor signaling pathway with the pleiotropic PPARgamma coactivator (PGC) (AID 1224821; calls by dose curve)
In short: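 Quantitative HTS for antagonism: PGC/ERR cells received compounds after 6 h attachment and were incubated 18 h at 37 C, with luminescence (One-Glo) as the endpoint.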

[17] = qHTS assay to identify small molecule antagonists of the estrogen related receptor signaling pathway with the pleiotropic PPARgamma coactivator (PGC) cell viability counter screen (AID 1224822; note: series mostly up to about 46 µM)
In short: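 PGC/ERR cells rested 6 h, then compound-treated 17.5 h at 37 C. CellTiter-Fluor added for 30 min at 37 C, viability measured by fluorescence intensity.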

Chain of Retinoic acid receptor RXR-alpha (Homo sapiens) (P19793 whole entry, looked up): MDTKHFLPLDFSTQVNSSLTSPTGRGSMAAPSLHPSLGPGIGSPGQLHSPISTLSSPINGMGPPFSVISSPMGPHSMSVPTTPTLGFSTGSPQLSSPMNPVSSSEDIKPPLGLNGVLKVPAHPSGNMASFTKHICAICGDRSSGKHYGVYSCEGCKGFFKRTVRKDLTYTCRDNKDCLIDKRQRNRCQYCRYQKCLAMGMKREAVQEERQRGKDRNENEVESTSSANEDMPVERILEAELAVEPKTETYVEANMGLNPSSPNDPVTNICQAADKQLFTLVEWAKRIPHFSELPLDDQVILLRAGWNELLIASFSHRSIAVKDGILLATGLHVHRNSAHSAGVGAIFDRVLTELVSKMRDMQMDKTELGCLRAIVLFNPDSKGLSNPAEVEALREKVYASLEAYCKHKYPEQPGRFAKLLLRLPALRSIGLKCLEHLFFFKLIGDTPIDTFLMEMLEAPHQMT

Compound: CCCCCCCCCCCCCC[P+](CCCC)(CCCC)CCCC
- Potency [1]: 6.88 µM (active) and 7.76 µM (active)
- Potency [2]: 6.88 µM (active) and 7.76 µM (active)
- Potency [3]: 34.5 µM (active) and 21.9 µM (active)
- Potency [4]: 13.7 µM (active) and 15.5 µM (active)
- Potency [5]: 13.6 µM (active) and 10.9 µM (active)
- Potency [6]: 3.05 µM (active) and 4.86 µM (active)
- Potency [7]: 17.3 µM (active) and 21.9 µM (active)
- Potency [8]: 6.13 µM (active) and 11 µM (active)
- Potency [9]: 43 µM (active) and 43.3 µM (active)
- Potency [10]: 9.63 µM (active) and 9.69 µM (active)

Compound: c1cc(C(c2ccc(OCC3CO3)cc2)C(c2ccc(OCC3CO3)cc2)c2ccc(OCC3CO3)cc2)ccc1OCC1CO1 (configuration not stated)
- Potency [1]: inactive
- Potency [2]: inactive
- Potency [3]: inactive
- Potency [4]: inactive
- Potency [5]: inactive
- Potency [7]: inactive
- Potency [8]: inactive
- Potency [9]: inactive
- Potency [10]: inactive
- Potency [11]: 8.96 µM (active) and 27.3 µM (active)

Compound: CC[C@H]1CN2CCc3cc(OC)c(OC)cc3[C@@H]2C[C@@H]1C[C@H]1NCCc2cc(OC)c(OC)cc21
- Potency [1]: 19.6 µM (active) and inactive
- Potency [2]: inactive
- Potency [3]: inactive
- Potency [4]: 6.94 µM (active) and 4.25 µM (active)
- Potency [6]: 173 nM (active) and 750 nM (active)
- Potency [7]: inactive
- Potency [8]: inactive

Compound: CC[C@]1(O)C[C@@H]2CN(CCc3c([nH]c4ccccc34)[C@@](C(=O)OC)(c3cc4c(cc3OC)N(C)[C@H]3[C@@](O)(C(=O)OC)[C@H](OC(C)=O)[C@]5(CC)C=CCN6CC[C@]43[C@@H]65)C2)C1
- Potency [1]: inactive
- Potency [2]: inactive
- Potency [3]: inactive
- Potency [4]: inactive
- Potency [6]: 596 nM (active) and 8.41 µM (active)
- Potency [7]: inactive
- Potency [12]: 0.268 µM (active)
- Potency [9]: inactive

Compound: Cc1cc(OCCOCC[N+](C)(C)Cc2ccccc2)ccc1C(C)(C)CC(C)(C)C
- Potency [1]: 17.3 µM (active) and 26.6 µM (active)
- Potency [2]: 13.7 µM (active) and 19 µM (active)
- Potency [3]: 38.7 µM (active) and 26.8 µM (active)
- Potency [4]: 19.4 µM (active)
- Potency [5]: 68.2 µM (active) and 29.8 µM (active)
- Potency [6]: 60.8 µM (active) and 29.8 µM (active)
- Potency [7]: 34.5 µM (active) and 26.8 µM (active)
- Potency [8]: 10.9 µM (active) and 4.77 µM (active)
- Potency [9]: 60.8 µM (active) and 29.8 µM (active)
- Potency [10]: 48.3 µM (active) and 29.8 µM (active)

Compound: Nc1nc(=S)c2[nH]cnc2[nH]1
- Potency [1]: 1.74 µM (active) and 3.35 µM (active)
- Potency [3]: inactive
- Potency [4]: inactive
- Potency [6]: 26.6 µM (active) and inactive
- Potency [7]: inactive
- Potency [12]: inactive
- Potency [9]: inactive
- Potency [10]: inactive and 24.3 µM (active)
- Potency [11]: inactive

Compound: CC(=O)C1=C(C)[C@@H]2C[C@@]3(C1)[C@H](C)CC[C@H]3C2(C)C
- Potency [1]: inactive
- Potency [2]: inactive
- Potency [3]: inactive
- Potency [5]: inactive
- Potency [6]: inactive
- Potency [7]: inactive
- Potency [12]: inactive
- Potency [13]: inactive
- Potency [8]: inactive
- Potency [9]: inactive

Compound: NC(=Nc1ccccc1)Nc1ccccc1
- Potency [1]: inactive
- Potency [2]: inactive
- Potency [3]: inactive
- Potency [4]: inactive
- Potency [5]: inactive
- Potency [6]: inactive
- Potency [7]: inactive
- Potency [8]: inactive
- Potency [9]: inactive
- Potency [14]: inactive
- Potency [15]: inactive
- Potency [16]: inactive
- Potency [17]: inactive
